Sampled rows, rich in hits. Any-hit rate of the full collection: about 4.2%.
AHR activator – human AHR activation | AHR-responsive luciferase reporter cells, luminescence | activation, % at 5 µM | P35869 | hit rate 2.5% among 320,000 | AID 2796; in the data active means activation above about 47%
Target sequence (P35869 whole entry, looked up): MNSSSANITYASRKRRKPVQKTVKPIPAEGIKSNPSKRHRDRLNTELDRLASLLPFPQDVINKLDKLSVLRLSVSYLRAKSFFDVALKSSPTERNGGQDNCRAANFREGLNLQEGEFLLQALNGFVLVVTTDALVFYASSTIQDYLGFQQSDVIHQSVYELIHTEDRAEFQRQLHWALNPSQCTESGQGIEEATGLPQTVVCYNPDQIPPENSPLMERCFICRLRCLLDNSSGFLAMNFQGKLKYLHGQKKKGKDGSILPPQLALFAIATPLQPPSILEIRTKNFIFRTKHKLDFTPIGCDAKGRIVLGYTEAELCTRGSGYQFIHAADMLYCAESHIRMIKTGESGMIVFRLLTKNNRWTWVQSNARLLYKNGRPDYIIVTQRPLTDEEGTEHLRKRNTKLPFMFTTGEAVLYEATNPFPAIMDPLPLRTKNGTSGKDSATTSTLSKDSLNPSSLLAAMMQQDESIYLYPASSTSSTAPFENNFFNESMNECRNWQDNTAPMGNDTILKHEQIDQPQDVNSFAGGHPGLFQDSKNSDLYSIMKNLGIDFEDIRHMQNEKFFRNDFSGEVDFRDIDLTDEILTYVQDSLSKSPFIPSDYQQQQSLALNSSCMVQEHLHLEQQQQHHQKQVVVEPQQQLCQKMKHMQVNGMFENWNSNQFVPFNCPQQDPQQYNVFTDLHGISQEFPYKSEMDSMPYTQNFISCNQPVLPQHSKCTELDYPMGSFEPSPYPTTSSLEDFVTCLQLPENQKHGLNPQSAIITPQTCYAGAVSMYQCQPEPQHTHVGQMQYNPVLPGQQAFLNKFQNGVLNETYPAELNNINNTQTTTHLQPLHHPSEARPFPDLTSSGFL
Wnt act – Wnt/beta-catenin pathway activation; Wnt/beta-catenin reporter cell assay, activator, plate reader; activation, % at 9.35 µM; hit rate 1.2% among 300,000; AID 743398; in the data active means activation above about 30%, passing the limit was not always enough; inconclusive means no clear call, values can overlap the other calls
GAA850 FXN act – increases GAA850 frataxin promoter reporter activity; activation, % at 6 µM; HEK293 lucGAA850 FXN promoter luciferase reporter, 24 h; percent of 10 µM SAHA response; AID 540364; hit rate 0.56% among 360,000;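 active means activation above the average of all compounds screened plus 3 SD, cutoff fixed separately per campaign, cut at about 7.5% in these data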
esBAF inh – inhibitors of esBAF chromatin remodeling in mouse ES cells; Bmi1-luciferase knock-in reporter, 24 h; 100% = twice the neutral-well signal; reporter increase, % at 12.5 µM; hit rate 2% among 350,000; AID 602393; in the data active means activation above about 40%; inconclusive means no clear call, values can overlap the other calls;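 further: a rise in the Bmi1 reporter signal indicates esBAF inhibition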
MITF TRPM1 HTS – MITF TRPM1 promoter activation in melanoma cells; AID 588334; hit rate 0.75% among 300,000; activation, % at 12.5 µM; SK-MEL-5 TRPM1-promoter luciferase, 24 h; % of positive control, neutral wells = 0;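 active means mean activation of at least 80% with every replicate also reaching 80%; inconclusive means mean reaches 80% but some replicate falls short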
Numbers stand for hits; . = inactive; ? = inconclusive; / = no result shown.

SMILES	AHR activator	Wnt act	GAA850 FXN act	esBAF inh	MITF TRPM1 HTS
CO[C@@H]1CN(C)C(=O)c2cc(NC(=O)c3nc4ccccc4s3)ccc2OC[C@@H](C)N(Cc2cncnc2)C[C@@H]1C	/	/	/	.	/
Cc1noc(C(=O)Nc2ccc(F)cc2F)c1Cl	/	.	.	.	.
O=C(NNC(=O)c1cc2ccccc2oc1=O)c1ccccc1	.	.	.	55	/
C[C@@H]1CCCCO[C@@H](CN(C)Cc2ccncc2)[C@H](C)CN([C@H](C)CO)C(=O)c2cc(NS(=O)(=O)c3cccs3)ccc2O1	/	/	/	.	/
CCCC(=O)Nc1ccc(C(=O)Nc2cc(C(F)(F)F)ccc2Cl)cc1	63	/	.	.	.
Cc1ccc(NC(=O)c2cc(-c3ccco3)on2)cc1	.	/	.	/	89.6
COc1cccc(OCc2cc(C(=O)N(C)CCOc3ccc(C)cc3)no2)c1	.	.	.	67	.
O=C(/C=C/c1ccccc1Cl)N1CCOCC1	.	.	.	.	/
COc1ccc(-c2cc(N)n(CCC#N)n2)c(OC)c1	.	.	.	.	.
O=C(c1cc(COc2ccc(F)cc2Cl)on1)N1CCCCCC1	.	.	.	95	144
Oc1ccc(/C=N/n2c3ccccc3c3ccccc32)cc1	55	/	.	.	.
O=C(c1cc2ccccc2oc1=O)N1CCN(c2ncccn2)CC1	.	/	.	70	/
CC1(C)Cc2nc3sc(C(=O)O)c(N)c3cc2CS1	.	/	/	/	/
CN(C)C(=O)c1ccc(N=Nc2c(O)c3ccccc3[nH]c2=O)cc1	/	.	.	.	.
COc1ccc(/C=C2\CCC(C3CCCC3)C2=O)c(OC)c1OC (configuration not stated)	.	.	.	.	/
CCCc1nnc(NC(=O)Nc2ccccc2OC)s1	.	/	.	/	.
Oc1ccc2ccccc2c1N=Nc1ccccc1F	50	.	.	.	.
Cc1cccc(Nc2nc(-c3ccncc3)cs2)c1	54	.	.	/	.
CN1C(=O)c2cc(NC(=O)c3cccc(F)c3)ccc2OC[C@H]2O[C@H](CC(=O)O)CC[C@H]21	/	/	/	.	/
Cc1ccc(C)c2c(N)c3c(nc12)CCCCC3 (tested in a mixture with another compound)	47	.	.	/	.
COc1ccccc1C1Nc2cccc3cccc(c23)N1	60.3	.	.	.	/
COc1cc(NC(=O)c2noc3c2CCCC3)c(OC)cc1Cl	55.3	.	.	.	.
COC(=O)N/N=C/c1ccccc1Cl	.	.	.	/	.
CC(=O)Nc1ccc(NC(=O)CC2Nc3cccc4cccc(c34)NC2=O)cc1 (configuration not stated)	.	/	.	.	.
O=C(c1ccco1)[C@@H]1[C@@H]2C(=O)N(c3ccccc3)C(=O)[C@@H]2C2c3ccccc3C=CN21 (some centres not stated)	.	.	.	/	.
SMILES	AHR activator	Wnt act	GAA850 FXN act	esBAF inh	MITF TRPM1 HTS
CC(=O)c1cccc(NC(=O)CSc2ncc(C(=O)Nc3ccccc3)c(=O)n2C)c1	.	.	.	/	.
COCc1cn(CC[C@H]2CC[C@H](NC(=O)Nc3ccc(C(F)(F)F)cc3)[C@H](CO)O2)nn1	/	/	/	.	/
O=C(COc1ccccc1Cl)N1CCc2ccccc21	/	.	.	64	.
C[C@H](CO)N1C[C@H](C)[C@@H](CN(C)Cc2ccncc2)Oc2ccc(NC(=O)C3CC3)cc2C1=O	/	/	/	.	/
CCOc1ccccc1NC(=O)N1CCC(c2nc3ccccc3[nH]2)CC1	.	/	.	.	.
O=C(Nc1ccc(F)c(Cl)c1)Nc1csc2ccccc12	72.7	.	.	/	/
Cc1ccc(C(=O)Cn2cnc3ccccc3c2=O)cc1C	.	.	.	57	.
CCC(=O)Nc1ccc2c(c1)C(=O)N(C)[C@@H]1CC[C@@H](CC(=O)NCc3ccccc3)O[C@H]1CO2	/	/	/	.	/
O=C(C[C@H]1C=C[C@@H](NS(=O)(=O)c2ccc(F)cc2)[C@@H](CO)O1)NCc1ccncn1	/	/	/	.	/
O=C(NN=Cc1ccc2c(c1)OCO2)c1ccncc1	/	.	.	.	.
c1ccc2c(C3OCC4(CCCCC4)CO3)cccc2c1	/	.	.	45	/
CCCCNc1nc(Cl)nc(Nc2ccc(C)cc2)n1	.	.	.	/	/
C=CCNC(=O)C1CCN(c2cc(C)nc(-c3ccccc3)n2)CC1	.	.	.	.	.
CCCCn1c(/C=C/c2ccco2)nc2ccccc21	.	.	.	/	.
O=C(CSC1=NNC(c2ccccn2)S1)Nc1ccc(C(F)(F)F)cc1 (configuration not stated)	53	.	.	/	/
COc1cc(C2C3=C(CC(C)(C)CC3=O)OC3=C2C(=O)CC(C)(C)C3)cc([N+](=O)[O-])c1O	.	.	.	/	.
CNC[C@@H]1Oc2c(N)cccc2C(=O)N([C@H](C)CO)C[C@@H]1C	/	/	/	.	/
O=C(Nc1ncccc1O)c1cc2ccccc2o1	.	55.4	.	.	.
COCC#Cc1ccc2c(c1)O[C@@H](CN(C)CC1CCOCC1)[C@@H](C)CN([C@@H](C)CO)S2(=O)=O	/	/	/	.	/
O=C(N/N=C/c1ccnc2ccccc12)c1ccccc1O	/	.	.	54.7	.
O=C(NCCn1cc(SCC(=O)N2CCOCC2)c2ccccc21)c1ccccc1	.	.	.	.	/
COC(=O)c1sccc1NC(=O)c1ccc(C)s1	50.3	34.3	.	.	/
Oc1[nH]c2ccc(Br)cc2c1N=NC(=S)Nc1ccc(F)cc1	75	.	.	/	.
Cc1cc(C)n(-c2nnc3c4ccccc4n(C)c3n2)n1	.	47.9	.	/	/
COc1nc(-c2ccccc2)ccc1-c1noc(-c2cccs2)n1	52	/	.	46	.
SMILES	AHR activator	Wnt act	GAA850 FXN act	esBAF inh	MITF TRPM1 HTS
O=C(c1ccc(F)cc1)N1CCCCN2[C@@H](CO)[C@H](c3ccc(/C=C/c4ccccc4)cc3)[C@@H]2C1	/	/	/	.	/
[O-][n+]1ccc(C2CC2)cc1	.	39	.	.	/
COc1ccccc1-c1cc(C(=O)NC(C)C)no1	.	.	.	51.7	.
O=C(NCCCNC(=O)c1ccco1)c1ccc(Cl)cc1	.	.	.	.	/
CCOc1ccc(C(=O)Nc2nnc(C(C)C)s2)cc1OCC	59	.	.	.	.
O=S(=O)(c1ccc(-c2nnc(SCc3ccccc3)o2)cc1)N1CCCC1	.	.	.	.	.
CCc1ccc(C(=O)Nc2ccc3nc(C)ccc3c2)cc1	.	.	.	.	99
Cc1cccc(NC(=O)c2onc3c2CCCC3)c1C	.	/	.	51.3	86.5
Cc1ccc(NC2=CC(=O)C(=O)c3ccccc32)cc1	.	72.7	.	.	.
Clc1ccc(-c2nnc(-c3ccccc3)c(-c3ccccc3)n2)cc1	.	.	.	.	/
CC(NC(=O)c1ccc(Br)o1)C1CCCO1 (configuration not stated)	.	.	.	/	.
NC(=O)C1CCN(c2nc(-c3ccccc3C(F)(F)F)cs2)CC1	.	.	.	68.0	.

From PubChem
